The record followed here is PubChem BioAssay AID1014 (NMMLSC, 2008).

The source made the active and inactive calls. Cut-off read from the data, not from the text of the source: active = inhibition of mean fluorescence above about 33%; inactive = the rest.

The experiment is described as follows: quorum sensing inhibitors in bacterial reporter, SAR follow-up, flow cytometry, SAR analogs (AID 1014).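 Note: Staphylococcus aureus RN6390 with RNAIII-GFP reporter stimulated by AIP; bacteria incubated with compound for 3 hours at 37 °C.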 The conditions noted are these: at 20 µM, stronger effect = higher value; inhibition of percent positive cells: flow cytometry fluorescence, measured here: percent reporter-positive cells. For orientation: In flow cytometry, cells or beads pass a laser one at a time.

On to `COc1cccc(C(=O)NCC(c2cccnc2)N2CCN(c3ccccc3F)CC2)c1` (stereo not drawn), for which the inhibition of mean fluorescence was 7% (inactive) and the inhibition of percent positive cells was -1.4%.
For `Cc1ccc(N=C2NC(=O)CC(C(=O)Nc3cccc4ccccc34)S2)cc1` (stereo not drawn) the same measures were -4.5% (inactive) and -0.7%.
With `Cc1ccccc1Nc1c(F)c(F)c(F)c(F)c1C(=O)O`, the inhibition of mean fluorescence is -18.8% (inactive) and the inhibition of percent positive cells was -1.9%.
In the case of `CCOC(=O)c1oc2cccc(O)c2c1C`, the inhibition of mean fluorescence was 0.4% (inactive) and the inhibition of percent positive cells is -0.8%.
Consider `NC1=NC(=O)CC(C(=O)Nc2cccc3ccccc23)S1` (stereo not drawn), for which the inhibition of mean fluorescence was 20.2% (inactive) and the inhibition of percent positive cells was found to be 1.5%.
In the case of `CCOC(=O)c1c(-c2cc(Cl)c(OC)c(Cl)c2)oc2ccc(O)cc12`, the inhibition of mean fluorescence was -4.9% (inactive) and the inhibition of percent positive cells is -0.4%.
Consider `N#Cc1c(NC(=O)COC(=O)c2c3c(nc4ccccc24)CCCC3)sc2c1CCCC2`, for which the inhibition of mean fluorescence is -13.5% (inactive) and the inhibition of percent positive cells is -0.1%.
For `NC1=NC(=O)CC(C(=O)Nc2ccccc2)S1` (stereo not drawn) the same measures were -19.2% (inactive) and -0.6%.
As to `COc1c(F)c(F)c(C(=O)O)c(Nc2cc(C)cc(C)c2)c1F`, the inhibition of mean fluorescence is -29.1% (inactive) and the inhibition of percent positive cells is -2%.
The corresponding values for `O=C(NC1CCCCC1)C(c1cc2c(cc1[N+](=O)[O-])OCO2)N1CCN(c2ccccc2)CC1` (stereo not drawn) are -34.9% (inactive) and 0.3%.
The corresponding values for `CCOC(=O)c1cnc2ccc(OC)cc2c1Nc1ccccc1C(=O)O` are -23.9% (inactive) and -1.3%.
Turning to `Cc1ccc(NC(=O)CN2CCN(Cc3ccc4c(c3)OCO4)CC2)cc1`, the inhibition of mean fluorescence was -30.1% (inactive) and the inhibition of percent positive cells is -0.8%.
The corresponding values for `Nc1c(Nc2ccccc2C(=O)O)c2ccccc2oc1=O` are 0% (inactive) and -2.2%.
With `O=C(Nc1ccc2c(c1)OCO2)C1CCN(C(=O)c2cnn(-c3ccccc3)c2-n2cccc2)CC1`, the inhibition of mean fluorescence is -13.6% (inactive) and the inhibition of percent positive cells is -0.1%.
For `CCc1ccc(Nc2nc3c(S(=O)(=O)c4ccc(Br)cc4)nnn3c3ccccc23)cc1` the same measures were -16.7% (inactive) and 0%.
Regarding `CC(C)c1ccc(NC(=O)C(c2cc3c(cc2[N+](=O)[O-])OCO3)N2CCOCC2)cc1` (stereo not drawn), the inhibition of mean fluorescence is 8.1% (inactive) and the inhibition of percent positive cells is 0.7%.
For `COc1ccc(NC(=O)C(c2cc3c(cc2[N+](=O)[O-])OCO3)N2CCCCC2)cc1` (stereo not drawn), the inhibition of mean fluorescence is -14.1% (inactive) and the inhibition of percent positive cells is -1.6%.
For `CN(C)c1ccc(Nc2c(C(=O)O)cc([N+](=O)[O-])cc2[N+](=O)[O-])cc1` the same measures were 10.4% (inactive) and 5.2%.
Consider `COc1ccc(Nc2nc3c(S(=O)(=O)c4ccc(F)cc4)nnn3c3ccccc23)cc1`, for which the inhibition of mean fluorescence is -28.2% (inactive) and the inhibition of percent positive cells was -1.1%.
For the compound `COc1cc(C(=O)NCC(c2cccnc2)N2CCN(c3ccccc3F)CC2)cc(OC)c1OC` (stereo not drawn), the inhibition of mean fluorescence is -57.3% (inactive) and the inhibition of percent positive cells is -1.5%.
For `Cc1ccc(S(=O)(=O)c2nnn3c2nc(Nc2cccc(C)c2)c2ccccc23)cc1` the same measures were 5.4% (inactive) and 1.5%.
In the case of `COc1ccc(S(=O)(=O)c2nnn3c2nc(Nc2ccccc2C)c2ccccc23)cc1`, the inhibition of mean fluorescence is -17.1% (inactive) and the inhibition of percent positive cells stood at 0.4%.
The corresponding values for `O=C(O)c1ccccc1Nc1c([N+](=O)[O-])c(=O)oc2ccccc12` are -23.2% (inactive) and -1.7%.
As for `CC(C)(C)c1ccc(S(=O)(=O)c2nnn3c2nc(Nc2ccccc2)c2ccccc23)cc1`, the inhibition of mean fluorescence is -15.5% (inactive) and the inhibition of percent positive cells is -0.9%.
Turning to `CC(=O)c1cc2c(cc1NC(=O)CN1CCOCC1)OCO2`, the inhibition of mean fluorescence was -26.1% (inactive) and the inhibition of percent positive cells was -1%.
For `COc1ccc(N2CCN(C(CNC(=O)c3cccc(Cl)c3)c3cccnc3)CC2)cc1` (stereo not drawn) the same measures were -42% (inactive) and -1.7%.
For `O=C(NCC(c1cccnc1)N1CCc2ccccc21)c1cccc(F)c1` (stereo not drawn) the same measures were 6.5% (inactive) and -2%.
For `COc1cccc(Nc2c(F)c(OC)c(F)c(F)c2C(=O)O)c1` the same measures were -6.6% (inactive) and 0%.
Regarding `CC(C)c1ccc(NC(=O)C(c2cc3c(cc2[N+](=O)[O-])OCO3)N2CCCCC2)cc1` (stereo not drawn), the inhibition of mean fluorescence was 29% (inactive) and the inhibition of percent positive cells is -0.2%.
For `CC(=O)c1cc2c(cc1NC(=O)CN1CCN(C(c3ccccc3)c3ccccc3)CC1)OCO2` the same measures were 38.7% (active) and 0.4%.
As for `O=C(NCC(c1cccnc1)N1CCN(c2ccccc2F)CC1)c1ccco1` (stereo not drawn), the inhibition of mean fluorescence is -27.7% (inactive) and the inhibition of percent positive cells is -1.9%.
The corresponding values for `CCOC(=O)c1c(COc2ccccc2)oc2ccc(O)cc12` are -1.1% (inactive) and -0.9%.
Consider `CC1CCCN(C(C(=O)Nc2ccc(C(C)C)cc2)c2cc3c(cc2[N+](=O)[O-])OCO3)C1` (stereo not drawn), for which the inhibition of mean fluorescence is 14.1% (inactive) and the inhibition of percent positive cells was -0.2%.
For `CC1CCCN(CCC(=O)Nc2ccc3c(c2)OCO3)C1` (stereo not drawn) the same measures were -15.3% (inactive) and -1.5%.
The corresponding values for `COc1ccc(C(=O)c2coc3ccc(O)cc23)cc1` are 5% (inactive) and 0.8%.
As for `COc1ccc(Nc2nc3c(S(=O)(=O)c4ccc(C)cc4)nnn3c3ccccc23)cc1`, the inhibition of mean fluorescence is 4.9% (inactive) and the inhibition of percent positive cells was -0.8%.
For the compound `O=C(Nc1ccc2c(c1)OCCO2)N1CCCC(CN2CCc3ccccc3C2)C1` (stereo not drawn), the inhibition of mean fluorescence is -1.4% (inactive) and the inhibition of percent positive cells stood at 0.1%.
For `CCN1CCN(C(C(=O)NC2CCCC2)c2cc3c(cc2[N+](=O)[O-])OCO3)CC1` (stereo not drawn) the same measures were -8.6% (inactive) and -0.6%.
Regarding `CC(C)c1ccc(S(=O)(=O)c2n[nH]n3c2nc(=O)c2ccccc23)cc1`, the inhibition of mean fluorescence was 80.5% (active) and the inhibition of percent positive cells was determined as 22.1%.
